The viability is a read-out of living cells in per cent, often relative to untreated cells.

This note sets out measurements from PubChem BioAssay AID818 (SRMLSC, 2007).

Hit rate of the full screen: of about 140,000 compounds, about 2,100 (1.5%) were called active.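 How the source made its calls: active means viability at or under a set limit, the compound median less 4 SD (cut at about 6% in these data); inactive means the rest.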 What follows is part of a selection rich in actives, with near analogues and random picks from the rest.

The nature of the experiment: primary screen for growth suppressors in beta-catenin knockout HCT116 cells (colon tumor, human) (AID 818).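 Further: 0% = Hyamine 1622 control at 20 µM and 100% = untreated cell control.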 To be noted: CellTiter-Glo, 60 h, at 10 µM, stronger effect = lower value. A general note: In ATP-based viability assays light output follows the ATP content of the culture.
Take `CC[C@H]1CN2CCc3cc(OC)c(OC)cc3[C@@H]2C[C@@H]1C[C@H]1NCCc2cc(OC)c(OC)cc21`: the viability was 4.12% (active). In the case of `CSc1ccc(/C=N/NC(=O)c2cccc(Cl)c2)cc1` it was 84.1% (inactive); in that of `N#C/C(=C\C1=C(N2CCOCC2)C(=C\c2ccccc2)/CC1)C(=O)Nc1ccccc1F`, 65.8% (inactive).

Turning to `CC(=O)CCC(=O)c1ccc2ccccc2c1`, the viability was 99.5% (inactive).

As for `CCn1c(SCc2ccc(C)cc2)nnc1-c1nn(-c2ccccc2)ccc1=O`, the viability was 103% (inactive).

In the case of `COc1cccc(NC(=S)NCc2ccco2)c1`, the viability is 96.7% (inactive). With `COC(=O)CN1C(C)=Nc2ccc(Br)cc2C1c1ccccc1` (stereo not given) the figure was 0.76% (active); with `COc1cc2c(cc1O)[C@H](Cc1ccc(Oc3cc(C[C@@H]4NCCc5cc(OC)c(O)cc54)ccc3O)cc1)NCC2`, 55% (inactive); with `COc1cccc(/C=N/NC(=O)c2cccc([N+](=O)[O-])c2)c1OS(=O)(=O)c1ccc(C)cc1`, 80.7% (inactive). For `CC(=O)N1CCN(c2cccc(C)c2C)CC1`, the viability is 99.9% (inactive). In the case of `CCN(CC)c1ccc(/C=N/Nc2nc(C)cc(=O)[nH]2)cc1` it was 76.5% (inactive); in that of `O=C(O)c1cccc(S(=O)(=O)Nc2ccc(O)cc2Sc2nc3ccccc3s2)c1`, 91.9% (inactive). In the case of `Cc1cccc(NC(=O)NC(=S)NC(=O)c2ccccc2)c1` it was 102% (inactive). With `CCN(CC)c1ccc(/C=N/Nc2nc(C)cc(C)n2)c(O)c1` the figure was 5.53% (active).

In the case of `CN1CCN(C(=O)/C(=C\c2cccs2)NC(=O)c2cccs2)CC1`, the viability was 90.3% (inactive). In the case of `O=C(NCCN1CCN(Cc2ccccc2)CC1)c1cc2c(=O)[nH]c3ccccc3c2s1` it was 1.35% (active); in that of `COc1ccccc1N1CCN(Cc2nnnn2CCc2ccccc2)CC1`, 82.5% (inactive).

Consider `Cc1cc2c(c(=O)n1Cc1ccco1)C(c1ccccc1)C(C#N)=C(N)O2` (stereo not given), for which the viability is 105% (inactive). Turning to `COc1ccc(Oc2c(Cl)cnn(-c3ccccc3)c2=O)cc1`, the viability is 5.5% (active).

Regarding `O=[N+]([O-])c1ccc(C=Nc2ccc(Cl)cc2Cl)s1`, the viability was 3.51% (active). In the case of `Cc1csc(NC(=S)Nc2cccc(Cl)c2)n1`, the viability was 26.5% (inactive). In the case of `O=C(/C=C/c1ccc(Cl)cc1Cl)c1cccnc1` it was 0.88% (active); in that of `O=C(Cn1c(-c2ccccn2)nc2ccccc21)NCCN1CCOCC1`, 98.8% (inactive); in that of `Cc1ccc(-c2csc(NNC(=O)c3ccccc3)n2)cc1`, 13.8% (inactive). `COc1ccc(-n2c(C)nc3c(cnn3-c3ccccc3)c2=O)cc1`: the viability was 29.9% (inactive).

As for `CSc1nc(N)c(C#N)c(-c2ccccc2Cl)c1C#N`, the viability was 89.2% (inactive). With `CCOC(=O)c1nn(-c2ccccc2F)c2nc(Nc3ccccc3)cc(=O)n12` the figure was 94.3% (inactive). In the case of `COC(C(=O)NCc1ccccc1C)c1ccccc1` (stereo not given) it was 90% (inactive); in that of `Cc1ccc(C(=O)NC(C)c2ccccc2)cc1Br` (stereo not given), 83.5% (inactive). In the case of `NS(=O)(=O)c1cc(C(=O)NCCOc2ccccc2)c(Cl)cc1Cl` it was 78.4% (inactive); in that of `CCOC(=O)C1=C(c2ccc(OC)cc2)C(=O)c2ccccc2C1=O`, 1.16% (active). For `CCC(=O)Nc1ccc(C(=O)Nc2ccc3c(c2)C(=O)N(CC2CCCO2)C3=O)cc1` (stereo not given), the viability is 93.3% (inactive). With `COc1ccc(NC(C(=O)Nc2cccc(C(C)=O)c2)c2ccccc2)cc1` (stereo not given) the figure was 84.6% (inactive); with `COc1cc(Cl)c(C)cc1NC(=O)COC(=O)c1cc(SC)ccc1Cl`, 79.6% (inactive); with `COc1cc(OC)nc(N/N=C(\c2ccccc2)c2ccncc2)n1`, 63.6% (inactive). In the case of `COc1ccc(OC(C)C(=O)NCCc2nc3ccccc3[nH]2)cc1` (stereo not given) it was 99.8% (inactive); in that of `Cc1ccc(C(=O)NCC2CCCO2)o1` (stereo not given), 106% (inactive); in that of `Cc1ccc(-n2[nH]c(C)c(/C=N/NC(=O)c3cccc([N+](=O)[O-])c3)c2=O)cc1C`, 3.51% (active). In the case of `Cc1nc2c(C(=O)NCc3cccs3)cnn2c(C)c1Cc1ccc(F)cc1` it was 83.5% (inactive). As to `CC(=O)Nc1ccc(SCC(=O)Nc2ccccc2Oc2ccccc2)cc1`, the viability was 86.2% (inactive). With `COc1ccccc1NC(=O)CCCc1c[nH]c2ccccc12` the figure was 101% (inactive). In the case of `Cc1cc(Br)ccc1SCC(=O)OCC(=O)NCc1ccc2c(c1)OCO2` it was 85.9% (inactive). With `NC(=O)Nc1ccccc1C(=O)NCCc1ccccc1`, the viability is 99.7% (inactive). In the case of `O=C(O)C1CC=C(Cl)CC1C(=O)NCc1ccccc1` (stereo not given) it was 90% (inactive). In the case of `CSc1nc(C)cc(SC(C(C)=O)C(=O)Nc2ccccc2)n1` (stereo not given), the viability was 88.4% (inactive). In the case of `O=C(Nc1cc(C(F)(F)F)ccc1Cl)C(=O)N1CCCCC1` it was 99.1% (inactive); in that of `CCN(CC)CCNCc1ccc(OCc2ccc(Cl)nc2)c(OC)c1`, 96.9% (inactive); in that of `Cc1cc(C)cc(C(=O)NC(=S)Nc2ccc3[nH]c(=O)[nH]c3c2)c1`, 95.8% (inactive). With `CC(=O)COc1ccc2c(-c3ccccc3)cc(=O)oc2c1` the figure was 95.5% (inactive); with `S=c1[nH]nc(-c2cccnc2)n1/N=C/C(Cl)=C\c1ccccc1`, 10.2% (inactive).
